Assay outcomes as filed in PubChem.
PKA-R2B activ = PKA-R2B complex activation. PKA-R2B holoenzyme dissociation, Cy5-IP20 fluorescence polarization; R2B truncated from residue 108, S112A mutant; 0% DMSO only, 100% 113 µM cGMP. activation, % at 11.4 µM. 340,000 tested, 0.079% active. AID 504700;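 active = activation above a cutoff set at the mean over all compounds plus 3 SD, cut at about 18% in these data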;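 note: higher means more holoenzyme dissociation and a rise in polarization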
Target sequence (P31323 whole entry, looked up, other chains not shown, the tested form may be a part): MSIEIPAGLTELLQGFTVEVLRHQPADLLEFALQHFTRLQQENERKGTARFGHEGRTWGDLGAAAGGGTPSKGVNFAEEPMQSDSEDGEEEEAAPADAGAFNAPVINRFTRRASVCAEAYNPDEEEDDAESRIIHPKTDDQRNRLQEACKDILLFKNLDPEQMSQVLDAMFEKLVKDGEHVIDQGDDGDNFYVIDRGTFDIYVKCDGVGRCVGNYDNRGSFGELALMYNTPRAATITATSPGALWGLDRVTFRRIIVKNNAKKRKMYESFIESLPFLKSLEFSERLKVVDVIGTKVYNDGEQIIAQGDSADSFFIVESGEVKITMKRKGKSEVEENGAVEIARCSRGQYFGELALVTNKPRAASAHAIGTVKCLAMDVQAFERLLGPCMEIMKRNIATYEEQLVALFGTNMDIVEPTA
PKA-R1A activ = activates the PKA-R1A holoenzyme complex. PKA-R1A dissociation, Cy5-IP20 fluorescence polarization; scaled: DMSO 0%, 113 µM cGMP 100%. P00514+P68181. activation, % at 11.4 µM. 340,000 tested, 0.083% active. AID 504707;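 active = percent activation above the mean of all tested compounds plus 3 SD, cut at about 19% in these data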;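 note: higher means more PKAc released from R1A so a rise in polarization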
CHT inh = human CHT choline transport inhibition | CHT-expressing cells, membrane potential dye, choline response; hits give low values | B-score at 10 µM | 310,000 tested, 0.86% active;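 active = B-score over 3 SD under the library average, and starting fluorescence ratio not unusually high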;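 note: choline stimulus applied at its EC90 after an EC20 pre-addition; B-score computed on integrated fluorescence ratio after choline addition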
CHT allo act = human CHT allosteric activation; CHT-expressing cells, membrane potential dye, choline EC20; hits give high values; LV-AA mutant CHT in HEK293 cells; B-score at 10 µM; 310,000 tested, 0.49% active; AID 488977;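 active = initial fluorescence not abnormally high and integrated response B-score, plate-corrected, over 3 SD above library mean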
TMEM16A inh = inhibitors of mouse TMEM16A calcium-activated chloride channel | HEK293 TMEM16A/YFP iodide influx fluorescence, ionomycin | normalized B-score (activity score, 25-100; higher = stronger inhibition) at 10 µM | 310,000 tested, 1.2% active | AID 588511;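 active = ratio plate-corrected score three or more library SD toward inhibition, starting fluorescence score within five deviations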;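 note: score derived from kinetic fluorescence span divided by baseline fluorescence per well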
ANO1 activ = mouse TMEM16A channel activation, primary screen; HEK293 TMEM16A/YFP-H148Q/I152L, iodide quench fluorescence; hits give low values; 340,000 tested, 0.3% active; Q8BHY3; AID 623877; B-score at 10 µM;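 active = fluorescence-ratio B-score plate-corrected deviation score at least 3 library SD below zero, with starting fluorescence score within 5 deviations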;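 note: channel opened by trigger with iodide after compound preincubation; score built on the fluorescence ratio of max minus min over baseline; more negative score means more quench and so TMEM16A activation or potentiation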
CHT activ conf = human CHT activation, confirmatory screen; CHT-expressing cells, membrane potential dye fluorescence (FDSS); % of choline EC20–EC90 response window; HEK293 expressing CHT LV-AA mutant; choline added at its EC20; activation, % at 10 µM; 2,500 tested, 91% active; shares compounds with CHT allo act; AID 504833;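 active = primary screen active, with duplicate mean activation above negative control mean plus 3 SD, cut at about 11% in these data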
HEK293 MP dye = CHT activator counter-screen hit in parental HEK293 cells. 2,500 tested, 62% active. membrane potential dye fluorescence (FDSS); measured after EC20 choline addition. ratio readout change at 10 µM, hits read low. shares compounds with CHT allo act;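 active = duplicate-averaged ratio beyond 3 SD from buffer wells, up or down, though filed actives are nearly all decreases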
* marks the source's active call; other numbers are inactive results; i = inactive; . = no result given. Most compounds without a hit are left out; they make up all but 2.5% or so of the library.

SMILES	PKA-R2B activ	PKA-R1A activ	CHT inh	CHT allo act	TMEM16A inh	ANO1 activ	CHT activ conf	HEK293 MP dye
COc1ccc(NC(=O)c2cc([N+](=O)[O-])ccc2N2CCNCC2)cc1	-17	-7	i	i	i	i	54*	-59*
NCCNc1ccc([N+](=O)[O-])c2cccnc12	-5	1	i	6.6*	i	i	32*	-72*
O=C(c1ccco1)c1cn(Cc2ccccc2)c2ccccc12	0	1	i	7.4*	i	i	23*	i
O=C(COc1ccccc1)N1CCN(Cc2c[nH]c3ccccc23)CC1	-3	-14	i	i	i	i	.	.
C[n+]1c(-c2ccccc2)c2cc(N)ccc2c2ccc(N)cc21	5	-5	i	9.2*	i	i	38*	-77*
CN1CCN(c2ccc3nccnc3c2)CC1	0	-4	i	i	i	i	16*	i
CC1(C)C2SCC(=O)N2CCN1CC(=O)NN (stereo not drawn)	0	1	i	i	i	i	.	.
CCN(CC)CCN1Cc2ccccc2C1=N	7	0	i	11*	i	i	75*	-73*
CN(C)C(=O)Oc1cccc(OCc2n(C)c3ccccc3[n+]2C)c1	-8	-7	i	7*	i	i	55*	-42*
c1ccc(-c2[nH]c(-c3ccccc3)[n+](CC3CO3)c2-c2ccccc2)cc1 (stereo not drawn)	-9	-9	i	i	i	i	25*	i
COC(=O)C1=C(c2ccc(OC)c(OC)c2)C[C@@H]2CC[C@H]1N2C(=O)NCCOc1ccc(OC)cc1	-4	-3	.	.	.	i	.	.
S=P(NCCNP(=S)(N1CC1)N1CC1)(N1CC1)N1CC1	9	1	.	.	.	i	.	.
NC(=O)Nc1ccc(C(=O)OCC(=O)Nc2ccc(Cl)cc2C(=O)c2ccccc2)cc1	-7	-8	i	i	i	i	.	.
Cc1cc(-c2ccccc2)cc(C)[n+]1Cc1ccccc1	5	14	i	7.4*	i	i	12*	-29*
Cc1nonc1OCCNc1ccc([N+](=O)[O-])c2cccnc12	-5	-5	i	i	i	i	.	.
N#Cc1ccccc1OCC(=O)N1CCN(CC(=O)Nc2ccc(F)cc2)CC1	-14	3	.	.	.	i	.	.
Cc1cccc(-n2c(O)c(/C=C3/C(c4ccccc4)=Nc4ccccc43)c(=O)[nH]c2=O)c1	-3	-1	i	i	i	i	.	.
COCCN1Cc2cc(=O)n3c([nH]c4ccccc43)c2C1=N	-5	-9	i	i	i	i	53*	-42*
NC(=O)c1ccc(N)nc1	5	3	.	.	.	i	.	.
Cc1cccc(N2C(=O)NC(=O)/C(=C\c3ccc4c(c3)CCCN4Cc3ccccc3)C2=O)c1	8	-3	i	i	i	i	.	.
Cc1cc(C)[n+](CCCC[n+]2c(C)cc(C)cc2C)c(C)c1	-11	1	i	7.9*	i	i	73*	-99*
COc1cccc2c1cc([N+](=O)[O-])c1c(C(=O)O)cc3c(c12)OCO3	-1	-6	.	.	.	i	.	.
